From PubChem BioAssay (NCATS)
Results filed as inconclusive are left out. Entries that show only a call come without a potency. A number with no mark means an inactive call. Active and inactive are the calls of the source. Calls follow the shape of the dose curve; as a rule, active = well fitted curve in the direction sought with a large enough effect; inconclusive = small, poorly fitted or top-dose-only effect, or another doubt; inactive = no such curve, though single readings can be large; an effect the other way counts as inactive or inconclusive.

Tests used:
[1] = qHTS of pediatric cancer cell lines to identify multiple opportunities for drug repurposing: Primary screen for RD cells (AID 1347104); conditions: RD rhabdomyosarcoma viability, CellTiter-Glo luminescence, 48 h; series mostly up to 46 µM; also: nearly all actives have a fitted effect of over 55% in size; also: potency is read from the fitted curve at half-maximal effect
Summary of the method: (§1)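 Following a 5-hour attachment period, cells at 500-1,000/well received compounds and were cultured for 48 hours. CellTiter-Glo was added and luminescence read to estimate viable, metabolically active cells.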

[2] = qHTS of pediatric cancer cell lines to identify multiple opportunities for drug repurposing: Primary screen for MG 63 (6-TG R) cells (AID 1347105); conditions: MG 63 (6-TG R) viability, CellTiter-Glo, 48 h; series mostly up to 46 µM; also: nearly all actives have a fitted effect of over 50% in size; also: potency is read from the fitted curve at half-maximal effect
Summary of the method: as §1

[3] = qHTS of pediatric cancer cell lines to identify multiple opportunities for drug repurposing: Primary screen for control Hh wild type fibroblast cells (AID 1347106); conditions: Hh wild-type fibroblast viability, CellTiter-Glo luminescence, 48 h; series mostly up to 46 µM; also: nearly all actives have a fitted effect of over 55% in size; also: potency is read from the fitted curve at half-maximal effect
Summary of the method: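 Cells (500-1,000/well) in growth media were settled 5 h at 37 degrees C, then given compounds for 48 h. Viability was read as CellTiter-Glo luminescence. Primary runs used MIPE at 11 points (0.78 nM-46 µM) and NPC at 8 points (0.59 nM-46 µM); follow-ups used 11 points.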

[4] = qHTS of pediatric cancer cell lines to identify multiple opportunities for drug repurposing: Primary screen for Rh30 cells (AID 1347107); conditions: Rh30 rhabdomyosarcoma viability, CellTiter-Glo luminescence, 48 h; series mostly up to 46 µM; also: nearly all actives have a fitted effect of over 75% in size
Summary of the method: (§2)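 Viability after 48 h compound treatment at 37C, 500-1,000 cells/well, read as ATP luminescence with CellTiter-Glo. Primary screens used 11-point (MIPE, 0.78 nM-46 µM) or 8-point (NPC, 0.59 nM-46 µM) final concentrations; follow-up screens used 11-point dilutions.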

[5] = qHTS of pediatric cancer cell lines to identify multiple opportunities for drug repurposing: Primary screen for Rh41 cells (AID 1347108); conditions: Rh41 rhabdomyosarcoma viability, CellTiter-Glo luminescence, 48 h; series mostly up to 46 µM;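 also: luminescence drop marks cytotoxic hits; nearly all actives have a fitted effect of over 70% in size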
Summary of the method: as §1

[6] = qHTS of pediatric cancer cell lines to identify multiple opportunities for drug repurposing: Primary screen for OHS-50 cells (AID 1347103); conditions: OHS-50 osteosarcoma viability, CellTiter-Glo luminescence, 48 h; series mostly up to 57.3 µM; also: nearly all actives have a fitted effect of over 40% in size; also: potency is read from the fitted curve at half-maximal effect
Summary of the method: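 Cells (500-1,000/well) rested 5 h, then received compounds for 48 h; metabolically active cells were measured by CellTiter-Glo luminescence. Final concentrations spanned up to 46 µM (MIPE, 11-point) or 0.59 nM-46 µM (NPC, 8-point) in primary screens, 11-point in follow-ups.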

[7] = qHTS of pediatric cancer cell lines to identify multiple opportunities for drug repurposing: Confirmatory screen for A673 cells (AID 1347110); conditions: A673 Ewing sarcoma cell viability; also: potency is read from the fitted curve at half-maximal effect; nearly all actives have a fitted effect of over 65% in size
Summary of the method: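 Concentration-response curves came straight from titrations: 11 points (0.78 nM to 46 µM) for MIPE and several concentrations (0.59 nM to 46 µM) for NPC in primary, 11 points in follow-up. Readout: ATP luminescence at 48 h.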

[8] = qHTS of pediatric cancer cell lines to identify multiple opportunities for drug repurposing: Confirmatory screen for SK-N-MC cells (AID 1347111); conditions: SK-N-MC cell viability;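 also: potency is read from the fitted curve at half-maximal effect; cells exposed to compound for 48 h before the readout; nearly all actives have a fitted effect of over 70% in size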
Summary of the method: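 SK-N-MC cells at 500-1,000 cells/well in growth media were pre-incubated 5 h, then exposed to compounds at 11-point dilutions for 48 h at 37 degrees C, 5% CO2. Viability was read as CellTiter-Glo luminescence.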

[9] = qHTS of pediatric cancer cell lines to identify multiple opportunities for drug repurposing: Confirmatory screen for BT-12 cells (AID 1347112); conditions: BT-12 rhabdoid tumor cells, viability; series mostly up to 95.5 µM; also: potency is read from the fitted curve at half-maximal effect; nearly all actives have a fitted effect of over 55% in size
Summary of the method: as §2

[10] = qHTS of pediatric cancer cell lines to identify multiple opportunities for drug repurposing: Confirmatory screen for BT-37 cells (AID 1347117); conditions: BT-37 pediatric cancer cells, viability; also: potency is read from the fitted curve at half-maximal effect; nearly all actives have a fitted effect of over 55% in size
Summary of the method: as §2

[11] = qHTS of pediatric cancer cell lines to identify multiple opportunities for drug repurposing: Confirmatory screen for TC32 cells (AID 1347118); conditions: TC32 Ewing sarcoma cells viability qHTS; also: potency is read from the fitted curve at half-maximal effect; nearly all actives have a fitted effect of over 65% in size
Summary of the method: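 TC32 cells, 500-1,000/well in growth medium, compound-treated 48 h at 37 °C; viability from CellTiter-Glo luminescence. Primary screen: MIPE 11-point (0.78 nM–46 µM final), NPC 8-point (0.59 nM–46 µM final); confirmatory at 11-point dilutions.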

[12] = qHTS of pediatric cancer cell lines to identify multiple opportunities for drug repurposing: Confirmatory screen for MG 63 (6-TG R) cells (AID 1347119); conditions: MG-63 (6-TG resistant) osteosarcoma viability; series mostly up to 95.5 µM; also: nearly all actives have a fitted effect of over 55% in size; also: potency is read from the fitted curve at half-maximal effect
Summary of the method: as §2

[13] = qHTS of pediatric cancer cell lines to identify multiple opportunities for drug repurposing: Confirmatory screen for control Hh wild type fibroblast cells (AID 1347121); conditions: viability qHTS; series mostly up to 45.9 µM; also: nearly all actives have a fitted effect of over 70% in size
Summary of the method: as §2

[14] = qHTS of pediatric cancer cell lines to identify multiple opportunities for drug repurposing: Confirmatory screen for NB1643 cells (AID 1347109); conditions: NB1643 neuroblastoma cell viability; series mostly up to 95.5 µM; also: potency is read from the fitted curve at half-maximal effect; nearly all actives have a fitted effect of over 45% in size
Summary of the method: as §2

[15] = qHTS of pediatric cancer cell lines to identify multiple opportunities for drug repurposing: Confirmatory screen for LAN-5 cells (AID 1347113); conditions: LAN-5 neuroblastoma cell viability; series mostly up to 95.5 µM; also: potency is read from the fitted curve at half-maximal effect; nearly all actives have a fitted effect of over 65% in size
Summary of the method: as §2

[16] = qHTS of pediatric cancer cell lines to identify multiple opportunities for drug repurposing: Confirmatory screen for DAOY cells (AID 1347114); conditions: DAOY medulloblastoma cells viability, cytotoxicity qHTS; series mostly up to 97.2 µM; also: potency is read from the fitted curve at half-maximal effect; nearly all actives have a fitted effect of over 65% in size
Summary of the method: (§3)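 Viability measured as metabolically active cells via CellTiter-Glo luminescence following 48 hours of compound exposure, 11-point dilutions in confirmatory testing. 500-1,000 cells/well plated 5 hours before dosing; controls were DMSO and 2.3 µM bortezomib.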

[17] = qHTS of pediatric cancer cell lines to identify multiple opportunities for drug repurposing: Confirmatory screen for NB-EBc1 cells (AID 1347115); conditions: NB-EBc1 neuroblastoma cells, viability (cytotoxicity); series mostly up to 95.5 µM; also: potency is read from the fitted curve at half-maximal effect; nearly all actives have a fitted effect of over 45% in size
Summary of the method: as §2

[18] = qHTS of pediatric cancer cell lines to identify multiple opportunities for drug repurposing: Confirmatory screen for SJ-GBM2 cells (AID 1347116); conditions: SJ-GBM2 glioblastoma cells, viability; series mostly up to 97.2 µM; also: nearly all actives have a fitted effect of over 60% in size
Summary of the method: as §3

Cc1[nH]cnc1CN1CCc2c(c3ccccc3n2C)C1=O
Potency [1]: inactive | Potency [2]: inactive | Potency [3]: inactive | Potency [4]: inactive | Potency [5]: inactive

COC(=O)Nc1nc2ccc(C(=O)C3CC3)cc2[nH]1
Potency [6]: 1.1 µM (active) | Potency [3]: inactive | Potency [4]: inactive | Potency [7]: 1.31 µM (active) | Potency [8]: 1.04 µM (active) | Potency [9]: 16.5 µM (active) | Potency [10]: 2.33 µM (active) | Potency [11]: 1.17 µM (active) | Potency [12]: 1.47 µM (active) | Potency [13]: inactive

Cc1cc(O)c2ccccc2c1O
Potency [2]: 26.6 µM (active) | Potency [3]: inactive

Nc1ccc(C(=O)O)c(O)c1
Potency [6]: inactive | Potency [1]: inactive | Potency [2]: inactive | Potency [3]: inactive | Potency [4]: inactive | Potency [5]: inactive

COC(=O)C1=C(C)NC(C)=C(C(=O)OCC(C)C)C1c1ccccc1[N+](=O)[O-] (stereo not drawn)
Potency [6]: 24.6 µM (active) | Potency [2]: inactive | Potency [3]: inactive | Potency [4]: inactive

O=C1CN(/N=C/c2ccc([N+](=O)[O-])o2)C(=O)N1
Potency [6]: inactive | Potency [1]: inactive | Potency [3]: inactive | Potency [4]: inactive

CCCSc1ccc2nc(NC(=O)OC)[nH]c2c1
Potency [6]: 0.872 µM (active) | Potency [2]: 0.668 µM (active) | Potency [3]: inactive | Potency [4]: inactive | Potency [14]: 2 µM (active) | Potency [7]: 2 µM (active) | Potency [8]: 1.58 µM (active) | Potency [9]: 25.1 µM (active) | Potency [15]: 8.91 µM (active) | Potency [16]: 1.26 µM (active) | Potency [10]: 3.98 µM (active) | Potency [11]: 0.355 µM (active) | Potency [12]: 1.26 µM (active) | Potency [13]: inactive

CN(C)c1ccc(N=NS(=O)(=O)O)cc1
Potency [6]: inactive | Potency [1]: inactive | Potency [2]: inactive | Potency [3]: inactive | Potency [4]: inactive | Potency [5]: inactive

COc1cc(NC(C)CCCN)c2ncccc2c1 (stereo not drawn)
Potency [6]: 24.6 µM (active) | Potency [2]: inactive | Potency [3]: inactive | Potency [4]: inactive

Clc1ccccc1-c1nc(-c2ccncc2)no1
Potency [1]: inactive | Potency [2]: inactive | Potency [3]: inactive | Potency [4]: inactive | Potency [5]: inactive

C#CC1(O)CC[C@H]2[C@@H]3CCC4=CCCC[C@@H]4[C@H]3CC[C@@]21C (stereo partly drawn)
Potency [1]: inactive | Potency [2]: 21.1 µM (active) | Potency [3]: inactive | Potency [4]: inactive | Potency [5]: inactive

[O-][n+]1ccccc1SSc1cccc[n+]1[O-]
Potency [6]: 0.338 µM (active) | Potency [1]: 0.0731 µM (active) | Potency [2]: 0.184 µM (active) | Potency [3]: 11.6 µM (active) | Potency [14]: 1.15 µM (active) | Potency [7]: 1.62 µM (active) | Potency [8]: 0.456 µM (active) | Potency [9]: 3.23 µM (active) | Potency [15]: 0.288 µM (active) | Potency [17]: 2.57 µM (active) | Potency [10]: 0.811 µM (active) | Potency [11]: 1.29 µM (active) | Potency [12]: inactive | Potency [13]: inactive

CC1(C)S[C@@H]2[C@H](NC(=O)[C@H](N)c3ccccc3)C(=O)N2[C@H]1C(=O)O
Potency [6]: inactive | Potency [1]: inactive | Potency [2]: inactive | Potency [3]: inactive | Potency [4]: inactive | Potency [5]: inactive

CN1CCN(c2cc3c(nn2)Oc2ccccc2N3C)CC1
Potency [1]: inactive | Potency [2]: inactive | Potency [3]: inactive | Potency [4]: inactive | Potency [5]: inactive

CC(C(=O)O)c1ccc(C(=O)c2cccs2)cc1 (stereo not drawn)
Potency [6]: inactive | Potency [1]: inactive | Potency [2]: inactive | Potency [3]: inactive | Potency [4]: inactive | Potency [5]: inactive

Nc1nc2ccc([N+](=O)[O-])cc2s1
Potency [6]: 25.2 µM (active) | Potency [1]: inactive | Potency [2]: inactive | Potency [3]: inactive | Potency [4]: inactive | Potency [5]: inactive

Oc1c(Br)cc(Br)c2cccnc12
Potency [6]: 15.5 µM (active) | Potency [1]: 23.7 µM (active) | Potency [2]: 21.1 µM (active) | Potency [3]: inactive | Potency [14]: 26.1 µM (active) | Potency [7]: 11.7 µM (active) | Potency [8]: 1.17 µM (active) | Potency [15]: 18.5 µM (active) | Potency [17]: 26.1 µM (active) | Potency [18]: inactive | Potency [10]: 18.5 µM (active) | Potency [11]: 1.65 µM (active) | Potency [12]: 16.5 µM (active)

NC(=O)C(c1ccccc1)(c1ccccc1)[C@@H]1CCN(CCc2ccc3c(c2)CCO3)C1
Potency [1]: inactive | Potency [2]: inactive | Potency [3]: inactive | Potency [4]: inactive | Potency [5]: inactive

CC(C)OC(=O)c1cc(C(=O)OC(C)C)cc([N+](=O)[O-])c1
Potency [6]: inactive | Potency [1]: inactive | Potency [2]: inactive | Potency [3]: inactive | Potency [4]: inactive | Potency [5]: inactive

CCCC(=O)OC[C@@H](OC(=O)CCC)[C@@H](OC(=O)CCC)[C@H](Cn1c2nc(=O)[nH]c(=O)c-2nc2cc(C)c(C)cc21)OC(=O)CCC
Potency [2]: inactive | Potency [3]: inactive | Potency [4]: inactive

Cc1c(C(=O)O)c(O)cc2c1C(=O)c1c(O)c([C@@H]3O[C@H](CO)[C@@H](O)[C@H](O)[C@H]3O)c(O)c(O)c1C2=O
Potency [1]: inactive | Potency [4]: inactive

CC(C)(C)c1nnc(NS(=O)(=O)c2ccc(N)cc2)s1
Potency [6]: inactive | Potency [1]: inactive | Potency [2]: inactive | Potency [3]: inactive | Potency [4]: inactive | Potency [5]: inactive

O=c1[nH]c2ccccc2n1CCCN1CCN(C(c2ccccc2)c2ccccc2)CC1
Potency [6]: 15.5 µM (active) | Potency [2]: inactive | Potency [3]: inactive | Potency [4]: inactive

COC(=O)C1=C(C)NC(C)=C(C(=O)OCC(C)=O)C1c1ccccc1[N+](=O)[O-] (stereo not drawn)
Potency [4]: inactive | Potency [5]: inactive

O=C(O)/C=C\C(=O)O
Potency [6]: inactive | Potency [1]: inactive | Potency [2]: inactive | Potency [3]: inactive | Potency [4]: inactive | Potency [5]: inactive

O=c1cc(-c2ccccc2)oc2ccccc12
Potency [1]: inactive | Potency [2]: inactive | Potency [3]: inactive | Potency [5]: inactive
